Source: PubChem BioAssay (Tox21)
Inconclusive results are not listed. A number with no mark means an inactive call. Calls come from the whole dose curve; as a rule, active = well fitted curve in the direction sought with a large enough effect in the repeat runs; inconclusive = weak or mixed curves; inactive = no such curve, though single readings can be large; an effect the other way counts as inactive or inconclusive.

Experiment: qHTS RealTime-Glo MT Cell Viability Assay in HepG2 cells - 8 hour (AID 1224873); note: nearly all actives have a fitted effect of over 55% in size
Conditions: RealTime-Glo luminescence; series mostly up to 76.8 µM; viability change, negative = cytotoxic: at the top concentration
Outline: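 HepG2 cells (600/well) mixed with RealTime-Glo MT reagent, settled 5 h at 37 C/5% CO2 before compound addition. Nonlytic NanoLuc luminescence from viable-cell prosubstrate reduction read repeatedly during 40 h treatment at 37 C.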
% is set by controls: 0 for no effect and ±100 for the full control effect.

Row | Compound | viability change, negative = cytotoxic
1 | c1ccc(CNc2ncnc3c2ncn3C2CCCCO2)cc1 (configuration not stated) | -2.96%
2 | CC(C)(C)C1(CCc2ccc(Cl)cc2)CO1 (configuration not stated) | -11.8%
3 | O=C1OC[C@H](Cc2cccc(O)c2)[C@H]1Cc1cccc(O)c1 | 1.92% [at 35.3 µM]
4 | Nc1ccc(NC(=O)c2ccc(N)cc2)cc1 | 0.907%
5 | O=C(O)CCCc1c[nH]c2ccccc12 | 0.577%
6 | CC[C@@H](CO)NCCN[C@@H](CC)CO | 0.803% [at 35.3 µM]
7 | CC(C)(C)C(O)/C=C/c1ccc2c(c1)OCO2 (configuration not stated) | 3.32% [at 35.3 µM]
8 | C/C(C=O)=C\c1ccccc1 | 0.901%
9 | CCO[Si](C)(CCCOCC1CO1)OCC (configuration not stated) | 0.538%
10 | ClC1=C(Cl)C1(Cl)Cl | -0.493%
11 | Nc1c(Cl)cc(Cl)cc1[N+](=O)[O-] | -17.9%
12 | COc1ccc(-c2cc(C(F)F)nn2-c2ccc(S(N)(=O)=O)cc2)cc1F | -11.7% [at 35.3 µM]
13 | COC(=O)Nc1nc2ccc(C(=O)C3CC3)cc2[nH]1 | -13.1% [at 35.3 µM]
14 | CCCCCCCC/C=C/C(=O)O | 8.63% [at 35.3 µM]
15 | CC(=O)N[C@@H](Cc1ccc(O)cc1)C(=O)O | -8.32% [at 35.3 µM]
16 | Cc1ccc(Nc2c(F)cccc2Cl)c(CC(=O)O)c1 | 14.7% [at 35.3 µM]
17 | C=Cc1ccc(OC(C)=O)cc1 | 0.177%
18 | CCCOC(=O)c1c(Cl)c(Cl)c(Cl)c(Cl)c1C(=O)OCCC | -4.57%

Row | Compound | viability change, negative = cytotoxic
19 | COc1ccc(/C=C/C(=O)c2ccc(OC)cc2OC)cc1 | -8.38% [at 35.3 µM]
20 | Nc1ccc(N=Nc2ccc(N)cc2)cc1 | 1.61% [at 35.3 µM]
21 | CC1=C2[C@@H]([C@H](C)CC[C@H]2/C=C(\C)C(=O)O)[C@H](O)C1 | 1.6%
22 | CNCc1ccc(NC(=O)c2c[nH]c3c2C(=O)CCC3)cc1 | -14.1%
23 | O=C1CC[C@@H](C(=O)O)N1 | -0.903% [at 35.3 µM]
24 | C=CC(=O)O | 1.54% [at 35.3 µM]
25 | COc1cc(NC(C)CCCN)c2ncccc2c1 (configuration not stated) | -3.73% [at 35.3 µM]
26 | O=C(O)/C=C/c1ccc(O)c(O)c1 | 0.389%
27 | COc1cc(NS(=O)(=O)c2ccc(N)cc2)nc(C)n1 | 8.87% [at 35.3 µM]
28 | CC(=O)NCCO | -0.49%
29 | COc1cc(OC)c2ccc(=O)oc2c1 | -20.3%
30 | CCCCCc1ccco1 | 0.464% [at 35.3 µM]
31 | Nc1nc(-c2ccc([N+](=O)[O-])cc2)cs1 | -0.0005%
32 | O=C(C(=O)c1ccco1)c1ccco1 | -2.35%
33 | O=C(Oc1ccccc1)c1ccc2ccccc2c1O | -19.2%
34 | CC(C(=O)O)c1ccc(C(=O)c2cccs2)cc1 (configuration not stated) | 11.1% [at 35.3 µM]
35 | O=C(CCS)OCC(COC(=O)CCS)(COC(=O)CCS)COC(=O)CCS | 9.05%
36 | CCCCCCC(CO)CCCC (configuration not stated) | -10.5%

Experiment: qHTS RealTime-Glo MT Cell Viability Assay in HEK293 cells - 40 hour (AID 1224874); note: nearly all actives have a fitted effect of over 50% in size
Conditions: RealTime-Glo luminescence; max response: active compounds read low
Outline: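 Tox21 screen in HEK293 using RealTime-Glo MT chemistry, with cells and reagent co-dispensed. Luminescence proportional to viable cell number was captured at intervals during 40 h compound exposure at 37 C.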

Row | Compound | max response [%]
37 | CC(C)(C)C1(CCc2ccc(Cl)cc2)CO1 (configuration not stated) | -16.7
38 | O=C1OC[C@H](Cc2cccc(O)c2)[C@H]1Cc1cccc(O)c1 | -19.7
39 | Nc1ccc(NC(=O)c2ccc(N)cc2)cc1 | -13
40 | O=C(O)CCCc1c[nH]c2ccccc12 | -0.277
41 | CC[C@@H](CO)NCCN[C@@H](CC)CO | 5.04
42 | CC(C)(C)C(O)/C=C/c1ccc2c(c1)OCO2 (configuration not stated) | 1.57
43 | C/C(C=O)=C\c1ccccc1 | 0.492
44 | CCO[Si](C)(CCCOCC1CO1)OCC (configuration not stated) | 13.3
45 | ClC1=C(Cl)C1(Cl)Cl | -7.96
46 | Nc1c(Cl)cc(Cl)cc1[N+](=O)[O-] | 7.12
47 | CCCCCCCC/C=C/C(=O)O | 8.87
